From ChEMBL document CHEMBL1961873, “Compounds: GSK PKIS; Assays: Nanosyn kinase panel” (2012)

Legend:
[1] = target: RAC-alpha serine/threonine-protein kinase (Homo sapiens) (UniProt P31749); conditions: at 0.1 µM
[2] = target: RAC-alpha serine/threonine-protein kinase (Homo sapiens) (UniProt P31749); conditions: at 1 µM
[3] = target: RAC-beta serine/threonine-protein kinase (Homo sapiens) (UniProt P31751); conditions: at 0.1 µM
[4] = target: RAC-beta serine/threonine-protein kinase (Homo sapiens) (UniProt P31751); conditions: at 1 µM
[5] = target: RAC-gamma serine/threonine-protein kinase (Homo sapiens) (UniProt Q9Y243); conditions: at 0.1 µM
RAC-gamma serine/threonine-protein kinase (Homo sapiens), sequence (Q9Y243 whole entry): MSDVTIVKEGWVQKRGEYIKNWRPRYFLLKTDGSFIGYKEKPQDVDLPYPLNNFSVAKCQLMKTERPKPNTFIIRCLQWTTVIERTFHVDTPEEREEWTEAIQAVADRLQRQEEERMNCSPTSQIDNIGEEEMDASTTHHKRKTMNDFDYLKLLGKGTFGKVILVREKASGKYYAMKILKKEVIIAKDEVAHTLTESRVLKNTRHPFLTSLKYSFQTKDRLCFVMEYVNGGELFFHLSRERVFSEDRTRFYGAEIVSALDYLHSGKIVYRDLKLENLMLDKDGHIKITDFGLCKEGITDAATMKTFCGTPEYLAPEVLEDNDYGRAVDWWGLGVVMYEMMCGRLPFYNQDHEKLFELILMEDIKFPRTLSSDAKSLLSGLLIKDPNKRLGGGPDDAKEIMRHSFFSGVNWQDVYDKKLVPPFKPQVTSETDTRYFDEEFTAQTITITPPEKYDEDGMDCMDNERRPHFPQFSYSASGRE

[6] = target: G protein-coupled receptor kinase 6 (Homo sapiens) (UniProt P43250); conditions: at 0.1 µM
G protein-coupled receptor kinase 6 (Homo sapiens), sequence (P43250 whole entry, looked up): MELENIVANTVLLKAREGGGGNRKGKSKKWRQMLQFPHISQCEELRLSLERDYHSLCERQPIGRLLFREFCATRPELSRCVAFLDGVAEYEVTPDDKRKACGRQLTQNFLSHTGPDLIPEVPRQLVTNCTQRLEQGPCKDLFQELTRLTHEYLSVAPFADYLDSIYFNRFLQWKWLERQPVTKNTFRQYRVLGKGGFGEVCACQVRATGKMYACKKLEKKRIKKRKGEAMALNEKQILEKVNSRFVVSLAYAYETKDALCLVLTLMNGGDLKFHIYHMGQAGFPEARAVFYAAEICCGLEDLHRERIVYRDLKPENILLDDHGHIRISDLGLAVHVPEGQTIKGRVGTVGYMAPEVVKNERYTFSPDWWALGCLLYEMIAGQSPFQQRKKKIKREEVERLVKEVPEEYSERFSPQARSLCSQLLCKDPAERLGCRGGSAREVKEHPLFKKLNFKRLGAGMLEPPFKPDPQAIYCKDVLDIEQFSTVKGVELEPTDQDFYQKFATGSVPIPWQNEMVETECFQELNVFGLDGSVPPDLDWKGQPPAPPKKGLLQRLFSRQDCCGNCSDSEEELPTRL

[7] = target: T1, Rhodopsin kinase GRK7 (Homo sapiens) (UniProt Q8WTQ7); conditions: at 0.1 µM
T1 sequence (whole entry): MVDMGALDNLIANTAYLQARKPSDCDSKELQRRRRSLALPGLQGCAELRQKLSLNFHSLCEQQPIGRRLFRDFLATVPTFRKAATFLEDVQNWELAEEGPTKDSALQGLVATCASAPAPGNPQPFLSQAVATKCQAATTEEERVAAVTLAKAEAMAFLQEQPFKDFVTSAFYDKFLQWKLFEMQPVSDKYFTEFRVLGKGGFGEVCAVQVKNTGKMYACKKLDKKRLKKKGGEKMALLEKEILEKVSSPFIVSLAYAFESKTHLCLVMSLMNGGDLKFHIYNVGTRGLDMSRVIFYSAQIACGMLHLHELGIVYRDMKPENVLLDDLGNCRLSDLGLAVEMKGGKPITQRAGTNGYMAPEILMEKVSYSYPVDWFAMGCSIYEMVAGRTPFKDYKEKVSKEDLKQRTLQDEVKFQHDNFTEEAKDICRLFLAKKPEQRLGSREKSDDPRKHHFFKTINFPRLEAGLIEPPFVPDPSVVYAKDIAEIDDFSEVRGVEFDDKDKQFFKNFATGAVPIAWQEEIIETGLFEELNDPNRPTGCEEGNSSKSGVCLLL

[8] = target: T1, Rhodopsin kinase GRK7 (Homo sapiens); conditions: at 1 µM
[9] = target: RAC-gamma serine/threonine-protein kinase (Homo sapiens) (UniProt Q9Y243); conditions: at 1 µM
[10] = target: G protein-coupled receptor kinase 6 (Homo sapiens) (UniProt P43250); conditions: at 1 µM

RAC-alpha serine/threonine-protein kinase (Homo sapiens), sequence (P31749 whole entry): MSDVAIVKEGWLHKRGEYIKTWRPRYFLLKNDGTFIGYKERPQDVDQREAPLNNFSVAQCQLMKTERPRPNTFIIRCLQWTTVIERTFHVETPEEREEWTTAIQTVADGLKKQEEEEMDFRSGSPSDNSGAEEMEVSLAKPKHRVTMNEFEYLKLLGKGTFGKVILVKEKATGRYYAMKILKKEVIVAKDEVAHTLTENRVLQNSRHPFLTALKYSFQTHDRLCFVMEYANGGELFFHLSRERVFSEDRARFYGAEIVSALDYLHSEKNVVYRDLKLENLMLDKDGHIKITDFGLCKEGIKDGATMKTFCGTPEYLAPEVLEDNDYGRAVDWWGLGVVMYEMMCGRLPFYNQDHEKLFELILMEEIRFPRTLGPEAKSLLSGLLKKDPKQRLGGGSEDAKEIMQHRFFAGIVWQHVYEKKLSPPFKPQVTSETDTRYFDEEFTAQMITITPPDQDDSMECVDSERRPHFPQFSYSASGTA
RAC-beta serine/threonine-protein kinase (Homo sapiens), sequence (P31751 whole entry): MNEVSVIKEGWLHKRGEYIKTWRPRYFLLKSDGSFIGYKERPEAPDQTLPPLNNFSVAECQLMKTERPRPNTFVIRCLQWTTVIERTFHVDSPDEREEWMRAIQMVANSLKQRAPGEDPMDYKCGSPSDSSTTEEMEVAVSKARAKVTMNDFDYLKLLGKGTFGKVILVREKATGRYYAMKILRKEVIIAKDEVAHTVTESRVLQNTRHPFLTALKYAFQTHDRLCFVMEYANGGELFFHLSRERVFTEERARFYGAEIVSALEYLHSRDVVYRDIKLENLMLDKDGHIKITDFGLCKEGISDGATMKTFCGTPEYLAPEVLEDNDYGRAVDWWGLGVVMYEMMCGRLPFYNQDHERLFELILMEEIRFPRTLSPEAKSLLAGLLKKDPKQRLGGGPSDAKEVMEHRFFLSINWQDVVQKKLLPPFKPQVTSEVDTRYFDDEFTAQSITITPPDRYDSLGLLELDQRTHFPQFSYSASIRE

Row | Compound | inhibition [1] [%] | inhibition [2] [%] | inhibition [3] [%] | inhibition [4] [%] | inhibition [5] [%] | inhibition [6] [%] | inhibition [7] [%] | inhibition [8] [%] | inhibition [9] [%] | inhibition [10] [%]
1 | Cc1cc(-c2ccco2)cc(C)c1/C=C/c1cncc(-c2nn[nH]n2)c1 | -0.08 | -0.39 | -0.63 | 0.09 | -0.47 | -3.85 | 11.8 | 49.9 | – | –
2 | CCn1c(-c2nonc2N)nc2c(C#CC(C)(C)O)ncc(OC[C@@H]3CCCN3)c21 | 68.2 | 91.1 | 79.7 | – | 67.5 | -2.91 | 6.42 | 14 | 90.4 | 0.91
3 | COc1cccc(COc2cc(-n3cnc4ccccc43)sc2C(N)=O)c1 | 2.26 | 0.35 | – | 2.81 | -0.85 | 0.1 | 4.74 | -0.33 | -1.8 | 0.82
4 | Fc1ccc(-c2ncn(C3CCNCC3)c2-c2ccnc(Oc3ccccc3)n2)cc1 | -3.52 | -2.95 | -2.98 | – | -3.09 | -2.07 | 8.55 | -1.71 | 4.46 | 1.13
5 | COc1cccc(-n2ncc3c(N/N=C/c4ccncc4)ncnc32)c1 | 0.24 | -0.78 | 1.42 | -0.44 | 3.63 | 1.7 | 5.1 | 5.17 | 0.47 | 1.85
6 | NC(=O)c1sc(-n2cnc3cc(C(F)(F)F)ccc32)cc1OCc1ccccc1Br | 0.26 | 0.43 | -0.81 | 0.47 | 0.03 | 3.71 | 5.6 | 5.78 | – | 1.08
7 | COc1cc2c(cc1Nc1nc(Nc3ccsc3C(N)=O)c3cc[nH]c3n1)N(C(=O)CN(C)C)CCC2 | -0.27 | -0.06 | 2.64 | 0.91 | 2.81 | 27.5 | 22.1 | 60.3 | 4.75 | 82.8
8 | COc1cc(C=NNc2ncnc3c2cnn3Cc2ccccc2)ccc1O | -2.34 | -2.35 | -3.56 | -1.08 | -2.66 | -3.93 | – | -3.65 | -1.29 | -0.64
9 | NS(=O)(=O)c1ccc(-c2ccc3c(NC(=O)C4CC4)n[nH]c3c2)cc1 | 0.97 | 1 | 1.38 | 0.67 | 0.25 | 0.33 | -0.74 | – | -0.65 | -2.37
10 | CCn1c(-c2nonc2N)nc2c(C#CC(C)(C)O)ncc(OCC3CCNCC3)c21 | 60.7 | 88.2 | 74.2 | 89.3 | 57.7 | 4.53 | 5.08 | 23.3 | 86 | 11.1
11 | CCn1c(-c2nonc2N)nc2c(C#CC(C)(C)O)nc(O[C@@H](CN)c3ccccc3)cc21 | 93.7 | 96.4 | – | – | 93.3 | 1.13 | 3 | 114 | 95 | 1.51
12 | NS(=O)(=O)c1ccc(N/C=C2\C(=O)Nc3ccc4ncsc4c32)cc1 | 0.54 | 0.61 | 2.08 | 2.38 | 0.65 | 4.87 | 8.46 | 6.58 | 3.15 | 18.7
13 | Nc1nonc1-c1nc2cnccc2n1C1CCCCC1 | 3.37 | 37.4 | 1.24 | 22.4 | 3.35 | -0.4 | -7.5 | 2.63 | 32.3 | 2.07
14 | CCn1c(-c2nonc2N)nc2c(C#CCN)ncc(OCCCN)c21 | -0.6 | 10.9 | -0.31 | 12.8 | 1.83 | -5.01 | 0.4 | 7.43 | 10 | 6.23
